From PubChem BioAssay (NCATS)
Results filed as inconclusive are left out. A call without a number means that no potency is given here. Calls of active or inactive are those of the source. The call rests on the fitted dose curve; in most records, active means well fitted inhibition curve with a large enough effect; inconclusive means small, poorly fitted or top-dose-only effect; inactive means flat fitted curve, though single readings scatter.

tested on: UISO; experiment: qHTS assay to identify novel small-molecules to repurpose for Merkel cell carcinoma treatment (AID 1296009); details: MCC and control cell lines, CellTiter-Glo viability, 72 h; series mostly up to 46 µM; further: nearly all actives have a fitted effect of over 60% in size
Summary of the method: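 Cells were incubated with compound for 72 hr at 37 degree celsius before CellTiter-Glo addition. Luminescence was normalized with no-cell wells as full cytotoxicity and DMSO as baseline.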

SMILES	Potency
CN1CCN(C2=Nc3cc(F)ccc3Cc3ccccc32)CC1	inactive
CC(C)[N+](C)(C)CC(O)COc1cccc2ccccc12 (stereo not drawn)	inactive
CCN(CC)CCOc1ccccc1C(=O)CCc1ccccc1	inactive
CCCCN=C(N)N=C(N)N	inactive
Cc1cc2c(OCC(CNC(C)(C)C)OC(=O)c3ccccc3)cccc2[nH]1 (stereo not drawn)	inactive
c1ccc(CC2=NCCN2)cc1	inactive
CN1CCN(C2=Nc3ccccc3Sc3ccc(Cl)cc32)CC1	inactive
Cc1ccc(O)c([C@H](CCN(C(C)C)C(C)C)c2ccccc2)c1	inactive
C#C[C@]1(O)CC[C@H]2[C@@H]3CCc4cc(OC)ccc4[C@H]3CC[C@@]21C	inactive
O=C(CCN1CCN2CCCC2C1)N1c2ccccc2Sc2ccc(Cl)cc21 (stereo not drawn)	inactive
COc1cc(O)c(C(=O)c2ccccc2)cc1S(=O)(=O)O	inactive
CCC(CC)(CC(=O)Nc1cccc(/C=C/c2nc(C3CCC3)cs2)c1)C(=O)O	inactive
OC[C@H]1O[C@@H](Oc2ccc(O)cc2)[C@H](O)[C@@H](O)[C@@H]1O	inactive
